Tgondii IFNg: blocks Toxoplasma gondii growth in the presence of IFN-gamma. Toxoplasma gondii growth in IFN-gamma-treated host cells; stronger effect = lower value. activity change, negative = inhibition, % (test concentration not listed). 69,000 compounds, 3.8% hits. AID 1259416; in the data active means activity change below about -70%, passing the limit was not always enough;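 further: host cells are HeLa cells infected with Toxoplasma gondii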
A number is an active result; n = inactive. This is one part of a sample in which hits are shown more often than they occur.

SMILES | Tgondii IFNg
Cc1ccc2nc(CCCNC(=O)c3ccc(C4CCCO4)s3)oc2c1 (centres undefined) | n
Cc1cc(C)n(-c2ccc(C(=O)Nc3cccc(-n4cccn4)c3)cc2)n1 | n
CCC(C)[C@H]1O[C@]2(CC[C@@H]1C)C[C@@H]1C[C@@H](C/C=C(\C)[C@@H](OC3C[C@H](OC)C(O[C@H]4C[C@H](OC)[C@@H](O)[C@H](C)O4)[C@H](C)O3)[C@@H](C)/C=C/C=C3\CO[C@@H]4[C@H](O)C(C)=C[C@@H](C(=O)O1)[C@]34O)O2 (some centres undefined) | -80.0
CC1C(c2ccccc2)N(C)C(c2ccccc2)CC1(O)Cc1ccccc1 (centres undefined) | -85
CC(Cc1ccco1)NC(=O)c1cc2cc(S(=O)(=O)N(C)C)ccc2n1Cc1ccncc1 (centres undefined) | n
O=C(Nc1cc(-c2ccccn2)no1)c1cccc2[nH]ccc12 | n
O=C(c1ccc2cccnc2c1O)N1CCCC(CCc2ccc(F)cc2)C1 (centres undefined) | -81
COc1ccc(NC(=O)c2c(NS(=O)(=O)c3ccc(C)cc3)csc2C)cc1 | n
O=C(Nc1ccc(N2CCOCC2)c(F)c1)c1ccnc(N2CCOCC2)c1 | n
Nc1nc(Nc2ccc3c(c2)CC[C@@H](N2CCCC2)CC3)nn1-c1cc2c(nn1)-c1ccccc1CCC2 | -76
CNC(=O)[C@@]12CCCN(c3ncccn3)[C@H]1CN(Cc1ccccc1)C2 | n
COC(=O)c1c(NCc2ccc3c(c2)OCO3)c2cccc(Cl)c2[nH]c1=O | n
COc1ccc(C(=O)N2CCN(Cc3cnc(C)n3C)CC2)cc1 | n
CN1CC2(CCN(C(=O)c3cc(-c4ccccc4)nc4ccccc34)C2)OC1=O (centres undefined) | n
Cn1cc(N2CC3(CCN(C(=O)c4cccn4C)C3)CC2=O)cn1 (centres undefined) | n
Cc1nc(-c2cccc(F)c2)sc1CCNC(=O)c1ccccc1 | n
O=S(=O)(c1ccc(C2CCCCC2)cc1)N1CCC2(CC1)Nc1cc(F)ccc1-n1cccc12 | n
COCCCn1ccnc1-c1nccn1C | n
CO[C@@H]1CN(C)C(=O)c2cc(NC(=O)c3cccc(F)c3)ccc2OC[C@@H](C)N(C)C[C@@H]1C | -75
C=CCNc1ccccc1C(=O)N1CCN(CC(=O)NC(C)C)CC1 | n
Cc1ccc(C2c3[nH]c4ccccc4c3CCN2C(=O)CCc2ccccc2)cc1 (centres undefined) | -79.9
COc1cccc(Cl)c1-c1cccc(-n2cnnc2)c1 | n
CN1CC[C@]2(CCC[C@@H](CNC(=O)c3cccn3C)O2)C1 | n
CCc1ccc(-c2cn3cc(C(=O)N4CCCN(C)CC4)ccc3n2)cc1 | n
CC(C)N(CCC#N)C(=O)Nc1ccc2c(c1)CCO2 | n
SMILES | Tgondii IFNg
O=C1CC(c2ccncc2)C2(CCN(Cc3nccs3)CC2)N1 (centres undefined) | n
COc1ccc(-c2nc(NC3CCN(Cc4ccccc4)CC3)c3ccccc3n2)cc1 | n
COC(=O)C(NC1CCN(C(=O)c2ccccc2)CC1)c1cccc(C)c1 (centres undefined) | n
COc1cccc(C(=O)N2C[C@H]3Cc4cn(CCNC(C)=O)nc4[C@H]3C2)c1 | n
O=C(Cn1c(=O)cc(-c2nc(C3CC3)no2)c2ccccc21)NCCC1=CCCCC1 | -84
Cc1nc(-c2ccc(F)cc2)sc1CCNC(=O)c1ccccc1F | n
O=C(NCc1ccc(-n2cncn2)cc1)c1scc2c1OCCO2 | n
CCn1ccnc1CC1COc2ccccc2O1 (centres undefined) | n
CCCCNS(=O)(=O)c1ccc(S(=O)(=O)NCc2ccncc2)cc1 | -80.4
OC1(C(F)(F)F)CC(c2nccs2)=NN1 (centres undefined) | n
CNS(=O)(=O)c1ccc(CN2CCN(Cc3cccc(F)c3)CC2)cc1 | n
COc1ccc(-c2nc(C)c(CCNC(=O)C(=O)Nc3ccc(C)cc3)s2)cc1 | n
Cc1ccc(-c2nnc(-c3nc(Nc4ccc(F)cc4)c4ccccc4n3)o2)cc1 | n
COc1ccc(-c2nc3c(s2)CN(C(=O)Nc2ccc(C)cc2)CC3)cc1OC | n
COc1ccc(NC(=O)c2nnn(Cc3nc(-c4ccc(Cl)cc4)oc3C)c2C)cc1 | n
CCOc1ccc2[nH]c(=O)c(CN3CCCCC3c3nc(C)no3)cc2c1 (centres undefined) | n
CSc1ccc(CNC(=O)c2nnn(Cc3nc(-c4ccc(C)cc4)oc3C)c2C)cc1 | n
N#Cc1c(N2C[C@@H]3NCCO[C@H]3C2)c(F)cc2c(=O)c(C(=O)O)cn(C3CC3)c12 | -86.2
C=C[C@H]1CN2CC[C@H]1C[C@@H]2[C@H](O)c1ccnc2ccc(OC)cc12 | n
Cc1ccc(-c2nc(Cn3nnc(C(=O)Nc4cc(C)cc(C)c4)c3C)c(C)o2)cc1 | n
CCC(=O)N1C[C@@H]2c3nc(Nc4ccccc4)ncc3CS(=O)(=O)[C@H]2C1 | n
COc1ccc(NC(=O)CSCC(=O)O)cn1 | n
Cc1cc(Nc2ccccn2)cc(C2CCCN(C(=O)c3n[nH]c4c3CCCCCC4)C2)n1 (centres undefined) | -85.6
O=S(=O)(Cc1ccc(Cl)cc1)CC(O)COc1ccc(F)cc1 (centres undefined) | n
Cc1ccc(CC2(O)CC(C)N(C)CC2C)cc1 (centres undefined) | n
SMILES | Tgondii IFNg
CC(=O)c1ccc(-c2ccc(N)c(C(=O)c3ccccc3)c2)cc1 | -85.4
COc1ccc(-c2ccnc(SCC(=O)Nc3ccccc3)n2)cc1 | n
CCc1cc(C(=O)c2ccc(OC)cc2)c(NC(=O)CN2CCOCC2)s1 | n
COc1ccc(NC(=O)c2c(O)c3ccccc3n(-c3ccccc3)c2=O)cc1 | n
Cn1nc(-c2ccc(S(N)(=O)=O)s2)cc1C(F)(F)F | n
Cc1ccsc1CN(C)Cc1ccc(C(=O)Nc2cnn(C)c2)cc1 | -84.2
Oc1ccc(-c2nc(-c3ccc(F)cc3)c(-c3ccncc3)[nH]2)cc1 | -80
Cc1ccc(C2(O)CCN(C(=O)CC3C(=O)Nc4ccc(C)cc43)CC2)nc1 (centres undefined) | n
Cc1nc(-c2ccccc2)sc1CCNC(=O)c1ccc(Cl)cc1 | n
Cc1nc(CN2CCC3(CC2)COCCN3C)cs1 | n
O=C1c2cccc(O)c2C(=O)c2c(O)cccc21 | n
O=C(NC(=S)N1CCOCC1)c1ccccc1 | n
O=c1ccc2c([nH]1)CCC(NCc1ccc3c(c1)OCO3)C2 (centres undefined) | n
Cc1ccccc1CNc1nc(-c2nnc(-c3ccccc3)o2)nc2ccccc12 | -90
COc1cccc2c1OCCCN(C(=O)c1ccccc1C1CCNC1)C2 (centres undefined) | n
O=C(O)c1cncc(-c2cccc(-c3ccn[nH]3)c2)c1 | n
CC(C)CN(C[C@@H](O)[C@H](Cc1ccccc1)NC(=O)O[C@H]1CO[C@H]2OCC[C@H]21)S(=O)(=O)c1ccc(N)cc1 | -72.1
Cc1noc(C)c1Cc1c(C(=O)Nc2ccc3c(c2)N(C)C(=O)CO3)noc1C | n
Cc1nn(C)c(C)c1CCC(=O)N[C@@H]1CCC(=O)N[C@H]1C1CC=CCC1 (some centres undefined) | n
COc1ccc(/C=C/C(=O)N2CCCC(c3nc(C)ncc3Cc3ccccc3)C2)cc1 (centres undefined) | n
COc1ccc(CCn2c(CN)n[nH]c2=O)cc1 | n
CN1CCCC2(CCN(C(=O)Cc3nnc(N)s3)C2)C1=O (centres undefined) | n
Cc1ccc2c(c1C)-n1cccc1C1(CCN(C(=O)c3cccs3)CC1)N2 | n
O=C(Nc1ccc2c(c1)CS(=O)(=O)C2)c1cccs1 | n
Cc1nc(-c2ccc(Cl)cc2)sc1CCNC(=O)c1ccccc1 | n

Assay outcomes deposited in PubChem BioAssay by Broad Institute.
